# Source: PubChem BioAssay (several laboratories)
# Sampled rows, rich in hits. Any-hit rate of the full collection: about 6.2%.
# SUMO Mot1 rescue: SUMOylation pathway inhibition by Mot1-301 growth rescue. 320,000 tested, 1% active. growth rescue, % at 18.8 µM. AID 2716. S. cerevisiae Mot1-301 growth rescue, ATP luminescence, 38.5C; percent above DMSO median, 100 means doubled;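 active = every valid replicate shows activation above 250% relative to neutral control wells; inactive = the rest, any valid replicate at or below 250%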;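 also: OY570 slx delta 5 strain wells were the positive control but not used for scaling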
# AHR act: activates the human aryl hydrocarbon receptor; 320,000 tested, 2.5% active; activation, % at 5 µM; AHR-responsive luciferase reporter cells, luminescence; in the data active = activation above about 47%;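 also: 0% = vehicle wells and 100% = reference agonist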
# AI-2 QS modul: Vibrio harveyi AI-2 quorum sensing modulation; Vibrio harveyi JMH597 AI-2 luminescence/OD600 ratio, 9 h; hits give low values; strain lacks LuxN and CqsS sensors; 0 = neutral-control median; activity change, % at 7.5 µM; 300,000 tested, 0.4% active; in the data active = activity change below about -75%, passing the limit was not always enough;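 also: luminescence divided by OD600 gain over 9 h not by final OD600 alone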
# NTR1 agonist: activates human neurotensin receptor 1 | P30989 | NTR1-U2OS beta-arrestin-GFP spot imaging, agonist mode | activation, % at 20 µM | 330,000 tested, 0.17% active;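 active = activation at or above 40% of the spot to cytoplasm intensity ratio, with at least 20 cells analyzed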;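 also: 0% = DMSO without peptide and 100% = 100 nM NTR1 peptide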
# Target sequence (P30989 whole entry, looked up): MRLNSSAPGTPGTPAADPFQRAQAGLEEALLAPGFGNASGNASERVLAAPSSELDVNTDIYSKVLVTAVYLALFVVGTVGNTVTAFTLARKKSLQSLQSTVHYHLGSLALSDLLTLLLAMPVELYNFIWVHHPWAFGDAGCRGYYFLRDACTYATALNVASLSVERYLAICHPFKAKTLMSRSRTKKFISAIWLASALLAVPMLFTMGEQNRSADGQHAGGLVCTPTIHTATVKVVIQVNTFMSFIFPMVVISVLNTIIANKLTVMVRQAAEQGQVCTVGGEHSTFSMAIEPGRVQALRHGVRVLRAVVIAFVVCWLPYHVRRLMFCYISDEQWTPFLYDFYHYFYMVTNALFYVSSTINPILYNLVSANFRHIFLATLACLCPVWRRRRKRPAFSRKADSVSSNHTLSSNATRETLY
# Cardio protect: myocardial damage modulation in H9c2 cells; 360,000 tested, 0.63% active; H9c2 cardiomyocytes, H2O2 injury protection, ATPLite, 2 h; AID 588492; protection from H2O2 cell death, % at 20 µM;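 active = compounds giving at least 50% protection of heart cells from peroxide-induced death in the single-dose screen, raw or plate-pattern-corrected value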;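 also: 0% = DMSO wells with peroxide and 100% = DMSO wells without peroxide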
# NR3A LBD binder: modulators (binders) of human NR3A ligand-binding domain; NR3A LBD differential scanning fluorimetry, Tm shift; 0% = protein alone, 100% = glycine-bound protein; Tm shift relative to glycine control, % at 25 µM; 340,000 tested, 2.5% active; AID 1259313;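 active = melting temperature shift of at least 10% of the positive control shift, at one fixed dose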
# Numbers without * were called inactive; x = no result given.
SMILES,SUMO Mot1 rescue,AHR act,AI-2 QS modul,NTR1 agonist,Cardio protect,NR3A LBD binder
O=C(Nc1nc(-c2ccccn2)cs1)c1cccc(S(=O)(=O)N2CCOCC2)c1,-18.9,12.6,x,5.1,75.6*,-1.6
COc1cccc(-c2sc3ccc(OC)cc3c2-c2ccc(O)cc2)c1,-0.5,18.3,x,24.8,-13.3,5.9
CCN(C(=O)c1ccco1)c1nc(CC(=O)Nc2ccc(Cl)cc2)cs1,148.1,78.2*,21.1,0.2,-5.8,-25.8
CCOc1ccc(NC(=O)C2CCCN(S(=O)(=O)c3c(C)noc3C)C2)cc1 (centres undefined),1.2,4.4,x,0.4,-0.4,-1.0
O=C(Nc1ccc(Oc2cccnc2)cc1)C1CCCCN1Cc1ccc(CO)o1 (centres undefined),-6.8,11.1,9.8,0.6,1.9,10.0*
O=C(Nc1c(C(=O)O)[nH]c2ccc(F)cc12)c1cccc(C(F)(F)F)c1,-24.0,7.0,24.8,-0.8,-12.3,12.5*
O=C(Nc1cccnc1)c1cc(-c2cc(Cl)ccc2O)n[nH]1,0.3,10.9,-4.6,-2.1,-5.0,32.0*
COCC(=O)Nc1ccc(S(=O)(=O)Nc2nccs2)cc1,0.5,-1.4,-1.0,-1.4,-0.7,-0.4
Brc1ccc(Oc2nsnc2N2CCOCC2)cc1,4.8,55.9*,2.1,1.2,-4.0,1.2
CC(C)NC(=O)NC1C2CC3CC(C2)CC1C3 (centres undefined),7.4,1.4,26.0,-1.2,10.9,12.5*
CN(CCC1CCOCC1)C(=O)c1cc(COc2c(F)cccc2F)on1,-14.4,2.9,11.1,-0.2,-7.7,-1.0
Cc1csc(NC(=O)CSc2nnc(-c3ccco3)n2C)n1,-1.6,3.1,19.0,2.3,6.0,-1.0
CC(C)c1ccc(NC(=O)COC(=O)c2nn(C)c(=O)c3ccccc23)cc1,-0.5,6.8,x,3.5,-1.7,-5.7
O=C(Nc1nccs1)c1cc(-c2ccccn2)nc2c(Cl)cccc12,-6.0,75.8*,7.7,0.6,4.8,3.2
O=C(CO)c1c[nH]c2ccccc12,x,x,x,x,-2.8,x
CCCN1CCN(C(c2cc3cc(OCC)ccc3[nH]c2=O)c2nnnn2C2CCCCC2)CC1 (centres undefined),3.0,-2.2,18.4,-1.0,3.1,4.9
O=C(NCC1CCCO1)c1cc(-c2ccc(F)cc2)no1 (centres undefined),4.0,12.0,23.1,-0.4,-2.0,0.7
C=CCOC(=O)COc1ccc2c3c(c(=O)oc2c1)CCCC3,x,x,x,x,87.3*,x
O=C1c2cccnc2Oc2ccc(Cl)cc2N1Cc1ccc(F)cc1,5.1,2.8,4.5,0.9,63.4*,-0.2
CC1Cc2ccccc2N1C(=O)COC(=O)c1n[nH]c(=O)c2ccccc12 (centres undefined),-1.9,-0.1,x,1.9,53.7*,-0.4
CCOc1ccc2[nH]c(=O)c(CN(CCO)C(c3nnnn3C3CCCCC3)C(C)C)cc2c1 (centres undefined),x,x,36.5,x,102.7*,3.1
CC(C)Cn1c(CN2C(=O)c3ccccc3C2=O)nc2ccccc2c1=O,-13.4,0.2,17.3,-1.5,-2.0,20.2*
Cc1cc(-c2csc3nc[nH]c(=S)c23)cc(C)c1C,16.7,1.6,7.4,18.0,61.0*,-9.0
COc1ccc(NC(=O)c2cc(S(=O)(=O)N3CCCCC3)c[nH]2)cc1Cl,-24.0,17.7,12.7,-3.5,-13.0,24.8*
Oc1c(Cl)cc(Cl)cc1/C=C/c1ccc2cccc(O)c2n1,8.2,51.3*,79.5,3.1,-26.4,25.3*
SMILES,SUMO Mot1 rescue,AHR act,AI-2 QS modul,NTR1 agonist,Cardio protect,NR3A LBD binder
COc1ccccc1CNC(=O)COC(=O)c1ncc(Cl)c(Cl)c1Cl,-4.8,3.4,4.3,0.1,1.5,-1.8
Cc1ccc(/C=C2\SC(=S)N(CCC(=O)NNC(=O)c3ccccc3O)C2=O)cc1,-2.3,-0.5,12.6,5.0,7.3,16.1*
CC(C)Cc1nnc(NC(=O)CCC(=O)N2CCN(Cc3ccc(Cl)cc3)CC2)s1,2.7,0.6,17.5,0.2,-8.7,-0.1
COC(=O)N1CCC2CC1c1c(Cl)cccc12 (centres undefined),x,x,x,x,5.2,x
Cc1nn2c3ccccc3nc2c2ccccc12,4.9,58.6*,10.9,4.0,-5.5,1.2
O=C(NC(=S)NNC(=O)c1cc2ccccc2cc1O)c1ccco1,x,5.4,13.1,0.5,24.2,11.4*
CCCCCC(C)NC(=O)c1cc(S(=O)(=O)N2CCCCC2)ccc1N1CCOCC1 (centres undefined),4.4,1.0,x,-1.8,2.6,1.1
COc1cc(CCNc2ccc3nnc(-c4ccccc4)n3n2)cc(OC)c1OC,0.7,8.4,38.2,10.0,56.1*,1.6
O=C(COC(=O)c1ccc(Cl)c([N+](=O)[O-])c1)Nc1ccccc1OC(F)F,37.8,55.0*,23.7,5.1,-3.1,-7.9
COC(=O)c1ccc(C2c3c(n[nH]c3C)C(=O)N2c2ccc(C)cc2)cc1 (centres undefined),-12.7,-2.6,8.6,0.3,1.1,34.8*
Cc1cn(S(=O)(=O)c2cc(Br)ccc2Br)cn1,7.8,0.3,19.2,-0.7,1.6,10.0*
CSCCC(NC(=O)COc1ccccc1)C(=O)N(C)Cc1ccc(Cl)cc1Cl (centres undefined),0.1,1.0,x,6.3,6.0,1.4
Cc1c(C(=O)N/N=C/c2cccc(O)c2)nnn1-c1nonc1N,0.1,0.8,12.4,0.0,9.1,11.5*
CCN1C(=O)[C@H]2[C@@H](c3ccc(-c4ccc(OC)cc4)cc3)N3CCCC[C@@]3(C(=O)OC)[C@H]2C1=O,787.8*,25.7,10.8,-1.4,-15.3,5.2
Cc1cccc(-n2c(C)nc3cc(C(=O)N4CCOCC4)ccc32)c1,-1.8,1.2,2.6,0.5,-1.2,-1.6
COc1ccc2[nH]c3c(NCc4ccco4)ncnc3c2c1,-16.4,71.2*,14.9,0.0,x,-17.8
CCc1nnc(N/N=C/c2ccccc2Cl)n1N,-8.8,52.8*,16.9,-0.1,-1.7,2.2
COCCNC(=S)Nc1cccc2cnccc12,23.4,1.1,9.3,0.5,-1.2,-1.0
COc1cc(C2NC(=O)NC(C)=C2C(=O)OCC2CCCCC2)ccc1O (centres undefined),-1.1,1.1,x,-1.1,8.0,0.2
COc1ccc(OC)c(S(=O)(=O)NCc2ccccc2)c1,-5.6,-0.4,13.3,-3.9,1.9,0.1
COc1ccc(/C(C)=N/NC(=O)c2cccc(S(=O)(=O)N3CCCC3)c2)c(O)c1,-9.5,-2.7,46.5,1.1,69.7*,x
O=C1NN=C(c2ccc(Cl)cc2)CC1c1cccc(Br)c1 (centres undefined),14.3,-0.3,30.4,4.6,-13.1,-10.8
CCOc1cc(N2CCOCC2)c(OCC)cc1NC(=O)C1CC(=O)N(c2ccc(C)cc2)C1 (centres undefined),144.0,-0.9,x,0.4,-0.2,1.6
CC(NC(=O)c1ccco1)C(=O)Nc1nccs1 (centres undefined),6.8,-3.2,x,-0.1,3.7,-0.8
CC(=O)c1c(C)[nH]c(C(=O)COc2ccc3ccc(=O)oc3c2)c1C,-8.1,56.4*,13.0,-0.5,28.5,-0.4
Cc1cccc(N=C2NC(=O)/C(=C\c3cccs3)S2)c1,-8.6,32.0,18.1,1.4,-5.4,-2.4
